GBA enhancer – increases beta-glucosidase activity in Gaucher fibroblasts | L444P Gaucher fibroblasts, 4-MU-glucoside fluorescence, 3 days | activation, % at 10 µM | P04062 | 30,000 compounds, 0.44% hits; in the data active means activation above about 65%
A number is an active result; n = inactive. The entries come from a sample that favours hits as a whole.

SMILES	GBA enhancer
C=C(C)Cn1c(CCCNC(=O)C(C)(C)C)nc2ccccc21	n
CCCCN(C)C(=O)CCCCn1c(=O)[nH]c2cc(OCC)c(OCC)cc2c1=O	68
O=C(O)CC(NC(=O)OCc1ccccc1)c1ccccc1 (configuration not stated)	n
CC1(C)CC(=O)C2=C(C1)OC(N)=C(C#N)C21CCN(Cc2ccccc2)CC1	n
CC(=O)c1c(C)[nH]c(C(=O)OCCCCN2C(=O)c3ccccc3C2=O)c1C	n
Cc1ccc(C)c(S(=O)(=O)C(C#N)c2nc3ccccc3nc2N2CCCC2)c1 (configuration not stated)	n
Cc1ccc(-c2nnn(CC(=O)Nc3ccccc3N3CCOCC3)n2)cc1	n
NS(=O)(=O)c1ccc(C(=O)O)cc1	n
c1ccc(-n2cnnc2SCc2nc3ccccc3s2)cc1	n
COc1ccc(S(=O)(=O)Nc2cc(C(=O)NCCC(C)C)ccc2N2CCOCC2)cc1	n
c1ccc(Cn2c(SCc3nc4ccccc4s3)nnc2-c2ccco2)cc1	127
CCN(CC)c1ccc2cc(C(=O)Nc3ccc(-n4cnnn4)c(OC)c3)c(=O)oc2c1	n
COC(=O)c1cn(C(=O)c2ccc(Br)o2)c2ccccc12	n
Cc1cc(=O)oc2cc3c(cc12)OCCN3	n
Cc1ccc(C)n1-c1ccc(C(=O)NCC2CCCO2)cc1 (configuration not stated)	93
O=C(NCc1ccco1)C(c1cccnc1)N(C(=O)Cn1nnc2ccccc21)c1ccc(F)cc1 (configuration not stated)	n
COc1ccc(/C(O)=C(\C#N)c2nc3ccccc3n2C)cc1OC	n
COc1cccc(-c2n[nH]c(=S)n2Cc2ccco2)c1OC	n
CCOC(=O)C1CCCN(C(=O)C2CCCN(S(C)(=O)=O)C2)C1 (configuration not stated)	n
COc1ccc(-c2cc3nc(C)c(CCC(=O)N4CCCCC4)c(C)n3n2)c(OC)c1	n
CCCCn1c2nc3ccccc3nc2c2c(=O)n(C(C)CC)cnc21 (configuration not stated)	n
CCCCS(=O)(=O)Nc1ccc(C(=O)NCC2CCCO2)cc1 (configuration not stated)	n
COCc1cc(C)nc(N2CCN(c3ccccc3)CC2)c1C#N	n
Cc1ccc(S(=O)(=O)NCC(=O)N(CC(=O)NCc2ccccc2)CC2CCCO2)cc1 (configuration not stated)	n
Cc1cc2ccccc2c(=O)n1CC(=O)N1CCN(c2cccc(Cl)c2)CC1	n
SMILES	GBA enhancer
CCN1C(=O)c2cccc3c(S(=O)(=O)Nc4ccc(OC)cc4OC)ccc1c23	n
CCOc1cc2[nH]c(=O)n(CCCCC(=O)NCc3ccco3)c(=O)c2cc1OCC	n
COCCN(CCOC)S(=O)(=O)c1ccc(C(=O)Nc2nnc(C)o2)cc1	n
COCc1cc(C)nc(SCC(=O)Nc2ccccc2C)c1C#N	n
CC(C)OC(=O)CSc1nnc(-c2cccnc2)n1N	67
CCOC(=O)CC(N)c1ccc2c(c1)OCO2 (configuration not stated)	n
COc1ccccc1NC(=O)C1=C(C)Nc2nnnn2C1c1ccncc1 (configuration not stated)	n
CC(C)CCNC(=O)CN(C)S(=O)(=O)c1cccc2nsnc12	n
CCC(C)Oc1cccc(C(=O)Nc2ccccc2N2CCOCC2)c1 (configuration not stated)	n
O=C(CSc1nnc2c(n1)[nH]c1ccc(F)cc12)OCc1ccccc1	76
Cc1ccccc1N(CC(=O)NCC1CCCO1)C(=O)C1(C)CC(=O)N=C2C=CC=CN21 (configuration not stated)	n
O=C(NCc1ccc(Cl)cc1)c1noc2c1CCCCC2	n
COc1ccccc1Nc1nc(N)nc(CN2CCc3ccccc3C2)n1	n
Cc1cc(NC(=O)CN2CCN(Cc3ccccc3)CC2)nc2c1c(=O)oc1ccccc12	n
C=CCN(C(=O)Cn1nnc2ccccc21)C(C(=O)NCCOC)c1ccc(OC)cc1OC (configuration not stated)	93
CC12C(=O)N(CCC(=O)O)C(=O)C1C1C=CC2C1 (configuration not stated)	n
CCOC(=O)Cn1cc(C(=O)c2cccs2)c2ccccc21	n
CS(=O)(=O)N(CC(=O)Nc1cccc(F)c1)Cc1ccccc1	n
COc1ccc(CNC(=O)CN(CC2CCCO2)C(=O)CNS(=O)(=O)c2ccccc2)cc1 (configuration not stated)	n
CCOC(=O)c1[nH]c(C)c(/C=N/O)c1C	n
COC(=O)c1c(C)cc(C)n2c1nc1ccccc12	n
CCOC(=O)NC(CC(=O)O)c1ccc(OCC)cc1 (configuration not stated)	81
Cc1cc2c(C)cc(=O)oc2c2c1NCCC2	75.7
CC(C)Oc1cccc(C(=O)Nc2ccccc2N2CCOCC2)c1	65
Cc1cc2ncn(CCOc3ccccc3C#N)c2cc1C	n
